These results are taken from the supplement of paper PMC10681739.

Assay [1] concerns the target T1, ETS1 (UniProt P14921).
T1 sequence: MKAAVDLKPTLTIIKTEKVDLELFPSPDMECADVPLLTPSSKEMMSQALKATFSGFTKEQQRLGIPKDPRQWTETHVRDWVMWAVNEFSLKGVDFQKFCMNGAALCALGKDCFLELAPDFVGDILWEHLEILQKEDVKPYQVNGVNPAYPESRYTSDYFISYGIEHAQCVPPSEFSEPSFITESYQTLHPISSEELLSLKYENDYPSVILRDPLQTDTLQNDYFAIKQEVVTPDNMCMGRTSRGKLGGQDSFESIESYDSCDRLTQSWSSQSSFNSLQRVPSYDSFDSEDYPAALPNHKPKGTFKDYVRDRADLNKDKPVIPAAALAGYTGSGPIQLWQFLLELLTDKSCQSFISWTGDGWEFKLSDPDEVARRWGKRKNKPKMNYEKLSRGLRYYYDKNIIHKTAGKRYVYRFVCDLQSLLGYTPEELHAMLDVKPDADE
As to the kind of experiment: ETS1 binding intensity (PBM fluorescence), ETS1 alone (arbitrary fluorescence units); higher = stronger binding. As to conditions: ETS1 concentration 1 nM; RUNX1 concentration 0 nM.

Assay [2] deals with RUNX1 (UniProt Q01196). As to the kind of experiment: RUNX1 binding intensity (PBM fluorescence), RUNX1 alone (arbitrary fluorescence units); higher = stronger binding. As to conditions: RUNX1 concentration 2 nM; ETS1 concentration 0 nM. The procedure: (§1)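 Cooperative gcPBM on 36-bp genomic probes with neighbouring ETS1 and RUNX1 sites. Recombinant human RUNX1 (2 nM) was incubated alone or with ETS1 (25 nM) and detected with anti-RUNX1 antibody plus Alexa488 secondary. Values are medians over 4 replicate spots; the RUNX1+ETS1 data were normalised to the RUNX1-only data. The probes sit in constant array flanks that are not printed.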
Chain of RUNX1 (Q01196 whole entry): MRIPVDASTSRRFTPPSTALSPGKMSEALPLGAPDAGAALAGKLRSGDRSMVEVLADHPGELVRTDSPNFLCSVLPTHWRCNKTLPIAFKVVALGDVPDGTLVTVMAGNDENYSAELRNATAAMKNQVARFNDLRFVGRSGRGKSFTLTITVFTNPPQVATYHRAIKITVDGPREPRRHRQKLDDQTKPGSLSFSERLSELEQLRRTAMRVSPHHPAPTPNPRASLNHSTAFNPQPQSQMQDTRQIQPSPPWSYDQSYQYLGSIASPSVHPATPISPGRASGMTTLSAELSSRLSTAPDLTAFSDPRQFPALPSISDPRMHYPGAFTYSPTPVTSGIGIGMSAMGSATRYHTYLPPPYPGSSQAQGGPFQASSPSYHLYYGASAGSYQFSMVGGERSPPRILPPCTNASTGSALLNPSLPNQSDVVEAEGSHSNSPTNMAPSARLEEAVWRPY

In assay [3] the target is T1, ETS1. In words: ETS1 binding intensity (PBM fluorescence) in presence of RUNX1, normalised to ETS1-only experiment (arbitrary fluorescence units); higher = stronger binding. As to conditions: ETS1 concentration 1 nM; RUNX1 concentration 25 nM.
Assay [4] concerns the target RUNX1 (UniProt Q01196). As to the kind of experiment: RUNX1 binding intensity (PBM fluorescence) in presence of ETS1, normalised to RUNX1-only experiment (arbitrary fluorescence units); higher = stronger binding. Conditions: RUNX1 concentration 2 nM; ETS1 concentration 25 nM. Here is the method: as §1
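Throughout, for RUNX1 binding intensity (PBM fluorescence) in presence of ETS1, normalised to RUNX1-only experiment: Full-length recombinant human ETS1 or RUNX1 bound to double-stranded 36-bp genomic probes on microarrays, detected by protein-specific primary antibody and Alexa488 secondary, spot fluorescence as median of four replicate spots.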
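Throughout, for RUNX1 binding intensity (PBM fluorescence), RUNX1 alone: Full-length recombinant human RUNX1 bound to double-stranded 36-bp genomic probes on a high-density microarray, scored as Alexa488 fluorescence per spot via anti-RUNX1 antibody, median of four replicate spots.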

For the sequence AGAGACAGCGGGCGGAAACCGCAGAAAAAGTTGAAA, the ETS1 binding intensity with ETS1 [1] came out at 1640; with ETS1 [3], 3260. Also, the RUNX1 binding intensity with RUNX1 [2] amounted to 8270; with RUNX1 [4] it was 14200.

With CCCTACCTCTCCTTCCTGCCACAAGGGAAAGTCACT, the ETS1 binding intensity in the assay with ETS1 [1] stood at 508; with ETS1 [3], 481. For the same sequence, the values for the RUNX1 binding intensity in the assay with RUNX1 [2] and in the assay with RUNX1 [4] were 1390 and 2550, respectively.

On to AACAGCACACAGGAAGTTACCGCTGAAGCAAAGGAG, for which the ETS1 binding intensity was 2750 with ETS1 [1] and 4760 in the assay with ETS1 [3]. In addition, the values for the RUNX1 binding intensity in the assay with RUNX1 [2] and with RUNX1 [4] were 813 and 1250, respectively.

As for GAAGAGGGTGGAGAAGGAAGTGGTCACACCACTTGC, the ETS1 binding intensity in the assay with ETS1 [1] amounted to 1140; with ETS1 [3], 2380. For the same sequence, the RUNX1 binding intensity worked out at 675 in the assay with RUNX1 [2] and 929 with RUNX1 [4].

As for ACCCACTTCCTGTTAGAGCATCTTTGCAACCACAGG, the ETS1 binding intensity with ETS1 [1] turned out to be 2010; with ETS1 [3], 3230. Besides, the RUNX1 binding intensity is 933 with RUNX1 [2] and 3000 with RUNX1 [4].

As to CACTTCCTCTGTGACTGCAGGTTTCCAACCACAAGC, the ETS1 binding intensity came to 601 in the assay with ETS1 [1] and 1510 with ETS1 [3]. Also, the RUNX1 binding intensity with RUNX1 [2] turned out to be 988; with RUNX1 [4], 2370.

Consider ACTTTAATAGAGTCCGGATGCGGTTAGGCTGACAGA, for which the ETS1 binding intensity with ETS1 [1] stood at 2670; with ETS1 [3] it was 30400. Also, the RUNX1 binding intensity was 2000 with RUNX1 [2] and 7430 with RUNX1 [4].

On to CCGGGCGCCACTTCCGGTCCCCGTGGTCACGTGACC, for which the ETS1 binding intensity with ETS1 [1] is 14800; with ETS1 [3], 16100. For the same sequence, the RUNX1 binding intensity with RUNX1 [2] turned out to be 904; in the assay with RUNX1 [4], 3740.

As for GACATCTTCCGGTTGCTACAGGTTACGGCGGTTGCT, the ETS1 binding intensity is 2700 with ETS1 [1] and 2640 with ETS1 [3]. Also, the RUNX1 binding intensity worked out at 778 with RUNX1 [2] and 1640 with RUNX1 [4].

GGCCGGCTTCCGGGGCGGGTGGAAAGGAGCCACAAG: the ETS1 binding intensity was found to be 501 with ETS1 [1] and 498 in the assay with ETS1 [3]. Moreover, the figures for the RUNX1 binding intensity in the assay with RUNX1 [2] and in the assay with RUNX1 [4] were 750 and 1260, respectively.

In the case of AAGTTTTGGGTTTTCCGCCCACAGCCGCCGAAAGTG, the ETS1 binding intensity with ETS1 [1] is 630; with ETS1 [3] it was 684. In addition, the figures for the RUNX1 binding intensity in the assay with RUNX1 [2] and with RUNX1 [4] were 888 and 1090, respectively.

On to TTTCTCTTCCTGTTTCCACCCTGACCACAGCCAGCT, for which the ETS1 binding intensity in the assay with ETS1 [1] amounted to 476; with ETS1 [3], 1350. Further, the RUNX1 binding intensity in the assay with RUNX1 [2] is 2930; in the assay with RUNX1 [4], 5140.

AGGCTTCCTGTTTTATCTCGTGTGTGTGGTGCACCA: the ETS1 binding intensity with ETS1 [1] was 547; with ETS1 [3], 565. For the same sequence, the RUNX1 binding intensity in the assay with RUNX1 [2] was 970; with RUNX1 [4], 2120.

For TGTGCTGACTACAGGATGCTGTGGTTAGTCAGGTTG, the ETS1 binding intensity in the assay with ETS1 [1] amounted to 1690; in the assay with ETS1 [3] it was 13800. The RUNX1 binding intensity worked out at 809 in the assay with RUNX1 [2] and 1720 with RUNX1 [4].

As for GGAGCGCGCCGGAAACGCGCGGCTGCGGCCCGGGAG, the ETS1 binding intensity with ETS1 [1] turned out to be 4280; in the assay with ETS1 [3], 4330. For the same sequence, the RUNX1 binding intensity with RUNX1 [2] turned out to be 722; with RUNX1 [4], 1320.

As to GACAGTCATGTTTCAGGATGTGGTTTTAGCCAAAGG, the ETS1 binding intensity with ETS1 [1] is 1550; with ETS1 [3], 13200. Further, the figures for the RUNX1 binding intensity with RUNX1 [2] and with RUNX1 [4] were 816 and 1710, respectively.

Regarding AGCCCCTACCACTTCCCCCCACAGCAGTTCTGAGAT, the figures for the ETS1 binding intensity with ETS1 [1] and with ETS1 [3] were 720 and 755, respectively. Also, the RUNX1 binding intensity with RUNX1 [2] is 1410; with RUNX1 [4], 2250.

On to CTTGGCGGAAGTGGTGTGGGGGAGGTAGCCCGCAGT, for which the ETS1 binding intensity in the assay with ETS1 [1] came out at 1840; with ETS1 [3], 5600. Besides, the RUNX1 binding intensity was 753 in the assay with RUNX1 [2] and 3460 with RUNX1 [4].

As to AGCTTCCTGTTTGGCCTTGCTGATGTCACCGCATTA, the ETS1 binding intensity with ETS1 [1] came out at 729; with ETS1 [3], 1090. Besides, the RUNX1 binding intensity is 932 in the assay with RUNX1 [2] and 2360 in the assay with RUNX1 [4].

Turning to AGGACCTAACACTCAGGAAGTGGTCAACCTTGCTGC, the ETS1 binding intensity with ETS1 [1] turned out to be 2760; in the assay with ETS1 [3] it was 3710. Besides, the RUNX1 binding intensity with RUNX1 [2] was found to be 897; with RUNX1 [4], 1420.

In the case of TGCTTCCCGTCCGTGTCGCGGCCCTGCGGTTGGCGG, the ETS1 binding intensity with ETS1 [1] is 324; in the assay with ETS1 [3], 813. In addition, the RUNX1 binding intensity was determined as 1080 in the assay with RUNX1 [2] and 3310 with RUNX1 [4].

Consider AAATCACATACCCGGAAACCACATGCACAGAAGTGG, for which the ETS1 binding intensity with ETS1 [1] was 1480; with ETS1 [3], 3060. For the same sequence, the RUNX1 binding intensity with RUNX1 [2] turned out to be 1090; in the assay with RUNX1 [4], 2090.

Consider ACAGGAAGAGATATTATATCTCCCTGCGGTTGGTTT, for which the values for the ETS1 binding intensity with ETS1 [1] and with ETS1 [3] were 583 and 2430, respectively. The values for the RUNX1 binding intensity in the assay with RUNX1 [2] and in the assay with RUNX1 [4] were 904 and 779, respectively.

CCTCACAGGGACTTCCTTCCCCGCGGTTCAGGAATC: the ETS1 binding intensity stood at 444 with ETS1 [1] and 577 with ETS1 [3]. Also, the RUNX1 binding intensity with RUNX1 [2] amounted to 866; with RUNX1 [4], 1100.

Regarding ACCTCATCCTGCTGTTCTTGTGTGTGGTTGAGCAGT, the ETS1 binding intensity with ETS1 [1] is 453; with ETS1 [3], 432. For the same sequence, the RUNX1 binding intensity with RUNX1 [2] turned out to be 944; with RUNX1 [4] it was 1340.

Regarding GGACTTCCTGAAGCCAGATCGGTTTACCACAGTCAG, the ETS1 binding intensity was found to be 413 with ETS1 [1] and 599 with ETS1 [3]. Besides, the results for the RUNX1 binding intensity in the assay with RUNX1 [2] and in the assay with RUNX1 [4] were 634 and 1860, respectively.

Turning to GGGGGAGTTTTCGGAAGCGCTAACCGCGTTGGGGCC, the results for the ETS1 binding intensity with ETS1 [1] and in the assay with ETS1 [3] were 365 and 874, respectively. Further, the RUNX1 binding intensity with RUNX1 [2] is 860; in the assay with RUNX1 [4] it was 954.

Turning to CGGGGGCCAGGCTTCCTGTGGTGGGAGCGGCAGGCC, the ETS1 binding intensity with ETS1 [1] is 443; in the assay with ETS1 [3], 477. Besides, the RUNX1 binding intensity with RUNX1 [2] turned out to be 830; in the assay with RUNX1 [4], 1350.

Regarding CACTCCCCGCATCCGGTCTGCGGCGCGCTCGGGGCC, the ETS1 binding intensity in the assay with ETS1 [1] stood at 3830; with ETS1 [3], 4710. The RUNX1 binding intensity stood at 912 in the assay with RUNX1 [2] and 29400 with RUNX1 [4].

Consider TGCGCCGCTTCCGCTGCCCGAGGAAGAGCCGCAGTC, for which the ETS1 binding intensity in the assay with ETS1 [1] worked out at 1090; with ETS1 [3], 1230. Further, the RUNX1 binding intensity turned out to be 802 with RUNX1 [2] and 1870 in the assay with RUNX1 [4].

As to AACAAACAGTAGGCAGGAAGTGGTTAAACCGAAAGG, the ETS1 binding intensity was 8580 with ETS1 [1] and 28900 with ETS1 [3]. The RUNX1 binding intensity with RUNX1 [2] was found to be 897; with RUNX1 [4] it was 3590.

Regarding AGCGCCGGAAGTGTGTCTGCGTAAAACTGCGGCTCG, the ETS1 binding intensity was 3490 in the assay with ETS1 [1] and 3720 with ETS1 [3]. Besides, the RUNX1 binding intensity with RUNX1 [2] amounted to 740; in the assay with RUNX1 [4], 1520.

For ACATTCTTCCGGTTGGACCTCCGCGGTCAGCGCTGT, the ETS1 binding intensity with ETS1 [1] is 871; in the assay with ETS1 [3], 1710. For the same sequence, the RUNX1 binding intensity worked out at 1110 with RUNX1 [2] and 3220 with RUNX1 [4].

Regarding ACTCGGGAATGTCCGGTCGTGGTAAGCAGGGTGGCA, the ETS1 binding intensity came to 516 with ETS1 [1] and 529 with ETS1 [3]. The results for the RUNX1 binding intensity with RUNX1 [2] and with RUNX1 [4] were 803 and 1680, respectively.

Take TGGCATTCTCCTTCCTGTCTCCTAACCACAGCCCAC: the ETS1 binding intensity was 741 with ETS1 [1] and 2050 with ETS1 [3]. Besides, the RUNX1 binding intensity came out at 2110 with RUNX1 [2] and 4690 with RUNX1 [4].

For the sequence CAGGCAGGATGTTGACTCAGCTGCCAAGTGGTTTTG, the ETS1 binding intensity in the assay with ETS1 [1] turned out to be 1340; with ETS1 [3], 1760. The RUNX1 binding intensity with RUNX1 [2] amounted to 719; with RUNX1 [4] it was 1020.

Turning to GCAGGGGCCCATTTCCTGCCACAAGCCCACACAGGA, the ETS1 binding intensity came out at 1390 in the assay with ETS1 [1] and 1280 with ETS1 [3]. Also, the RUNX1 binding intensity was 749 with RUNX1 [2] and 1750 with RUNX1 [4].
